Data on 1 compound can be found in ChEMBL document CHEMBL2218924, “A broad activity screen in support of a chemogenomic map for kinase signalling research and drug discovery” (Biochem J, 2013).

Assay [1] deals with Tyrosine-protein kinase SYK (Homo sapiens) (UniProt P43405). The note with it: at 10 µM.
In assay [2] the target is T1, Mitogen-activated protein kinase kinase kinase 7 (Homo sapiens) (UniProt O43318).
T1 sequence (whole entry): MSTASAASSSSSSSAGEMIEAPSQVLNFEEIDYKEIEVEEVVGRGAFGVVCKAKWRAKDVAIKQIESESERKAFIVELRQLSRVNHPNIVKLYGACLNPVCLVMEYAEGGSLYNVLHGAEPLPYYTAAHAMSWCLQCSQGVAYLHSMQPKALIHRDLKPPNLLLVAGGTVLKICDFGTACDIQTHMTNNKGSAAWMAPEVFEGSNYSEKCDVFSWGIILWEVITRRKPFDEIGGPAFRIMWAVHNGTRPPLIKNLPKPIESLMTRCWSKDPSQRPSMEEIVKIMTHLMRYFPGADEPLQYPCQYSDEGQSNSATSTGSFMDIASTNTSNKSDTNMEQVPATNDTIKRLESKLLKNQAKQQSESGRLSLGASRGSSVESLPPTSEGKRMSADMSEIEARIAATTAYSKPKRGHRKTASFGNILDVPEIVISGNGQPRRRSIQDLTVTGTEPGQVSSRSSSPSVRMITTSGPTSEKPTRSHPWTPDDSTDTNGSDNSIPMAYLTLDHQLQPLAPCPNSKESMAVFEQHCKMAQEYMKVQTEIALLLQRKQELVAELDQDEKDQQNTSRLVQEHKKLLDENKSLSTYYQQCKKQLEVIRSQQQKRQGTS
The note with it: at 1 µM.

The target in assay [3] is T1, Mitogen-activated protein kinase kinase kinase 7 (Homo sapiens). The note with it: at 10 µM.
In assay [4] the target is T2, Serine/threonine-protein kinase TAO1 (Homo sapiens) (UniProt Q7L7X3).
T2 sequence (whole entry): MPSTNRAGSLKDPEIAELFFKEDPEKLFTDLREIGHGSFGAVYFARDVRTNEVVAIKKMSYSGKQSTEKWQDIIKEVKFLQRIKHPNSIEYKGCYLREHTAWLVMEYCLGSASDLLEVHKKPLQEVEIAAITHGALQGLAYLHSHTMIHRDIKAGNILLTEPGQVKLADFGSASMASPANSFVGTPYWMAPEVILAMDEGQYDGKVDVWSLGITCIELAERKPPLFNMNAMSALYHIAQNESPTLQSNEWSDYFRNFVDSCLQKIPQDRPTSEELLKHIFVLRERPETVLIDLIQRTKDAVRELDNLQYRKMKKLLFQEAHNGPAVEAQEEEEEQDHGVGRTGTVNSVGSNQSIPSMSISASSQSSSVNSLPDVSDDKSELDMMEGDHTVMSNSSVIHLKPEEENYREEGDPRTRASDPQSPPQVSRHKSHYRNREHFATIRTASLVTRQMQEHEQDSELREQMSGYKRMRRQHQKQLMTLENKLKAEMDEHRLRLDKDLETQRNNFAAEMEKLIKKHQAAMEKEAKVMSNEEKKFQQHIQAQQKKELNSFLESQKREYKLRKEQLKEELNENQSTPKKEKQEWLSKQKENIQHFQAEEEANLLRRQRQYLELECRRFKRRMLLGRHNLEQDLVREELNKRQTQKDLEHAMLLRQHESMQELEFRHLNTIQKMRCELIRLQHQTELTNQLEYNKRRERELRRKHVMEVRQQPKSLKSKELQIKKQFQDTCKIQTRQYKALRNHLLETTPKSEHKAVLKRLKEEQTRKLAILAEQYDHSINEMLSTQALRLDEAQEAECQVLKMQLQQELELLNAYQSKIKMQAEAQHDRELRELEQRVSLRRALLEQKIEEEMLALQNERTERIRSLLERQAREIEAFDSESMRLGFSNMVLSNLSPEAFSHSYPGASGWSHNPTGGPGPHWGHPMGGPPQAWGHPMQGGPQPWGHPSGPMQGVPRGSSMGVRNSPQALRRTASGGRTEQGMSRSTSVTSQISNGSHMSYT
Conditions: at 1 µM.

In assay [5] the target is T2, Serine/threonine-protein kinase TAO1 (Homo sapiens). Conditions: at 10 µM.
Assay [6] addresses T3, Serine/threonine-protein kinase TAO2 (Homo sapiens) (UniProt Q9UL54).
T3 sequence (whole entry): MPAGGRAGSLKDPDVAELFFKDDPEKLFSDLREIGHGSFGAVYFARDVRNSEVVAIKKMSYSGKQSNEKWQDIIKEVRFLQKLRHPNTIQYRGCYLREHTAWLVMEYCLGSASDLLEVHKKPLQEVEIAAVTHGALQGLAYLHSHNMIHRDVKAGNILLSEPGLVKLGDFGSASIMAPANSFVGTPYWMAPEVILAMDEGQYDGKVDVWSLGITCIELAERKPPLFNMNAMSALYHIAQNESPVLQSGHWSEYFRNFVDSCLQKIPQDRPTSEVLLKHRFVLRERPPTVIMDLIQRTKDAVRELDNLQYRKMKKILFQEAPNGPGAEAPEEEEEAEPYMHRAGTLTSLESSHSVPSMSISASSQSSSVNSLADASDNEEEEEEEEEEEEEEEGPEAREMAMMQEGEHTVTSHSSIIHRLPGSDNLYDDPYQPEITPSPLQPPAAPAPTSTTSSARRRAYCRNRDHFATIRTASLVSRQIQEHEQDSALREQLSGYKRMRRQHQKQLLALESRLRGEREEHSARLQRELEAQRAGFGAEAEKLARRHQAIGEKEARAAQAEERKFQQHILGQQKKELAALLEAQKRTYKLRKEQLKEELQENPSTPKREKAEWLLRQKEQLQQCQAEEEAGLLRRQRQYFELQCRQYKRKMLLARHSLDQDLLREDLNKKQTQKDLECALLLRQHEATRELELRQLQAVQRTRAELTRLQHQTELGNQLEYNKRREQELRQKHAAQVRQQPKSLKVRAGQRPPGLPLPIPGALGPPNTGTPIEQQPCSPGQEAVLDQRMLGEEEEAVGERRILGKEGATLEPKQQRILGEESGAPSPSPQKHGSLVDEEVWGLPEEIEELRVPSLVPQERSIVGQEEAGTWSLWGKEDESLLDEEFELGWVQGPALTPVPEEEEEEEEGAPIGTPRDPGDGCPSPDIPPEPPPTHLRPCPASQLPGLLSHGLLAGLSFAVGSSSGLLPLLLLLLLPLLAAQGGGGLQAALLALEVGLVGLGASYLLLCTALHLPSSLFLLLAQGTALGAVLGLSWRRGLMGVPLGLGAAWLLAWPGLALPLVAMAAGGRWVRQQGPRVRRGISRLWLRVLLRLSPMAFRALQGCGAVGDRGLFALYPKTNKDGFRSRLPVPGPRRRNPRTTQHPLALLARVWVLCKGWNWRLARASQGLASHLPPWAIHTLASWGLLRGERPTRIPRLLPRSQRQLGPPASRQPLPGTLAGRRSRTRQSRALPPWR
The note with it: at 1 µM.

Assay [7] deals with T3, Serine/threonine-protein kinase TAO2 (Homo sapiens). Conditions: at 10 µM.
For assay [8], the target named is T4, Serine/threonine-protein kinase TAO3 (Homo sapiens) (UniProt Q9H2K8).
T4 sequence (whole entry): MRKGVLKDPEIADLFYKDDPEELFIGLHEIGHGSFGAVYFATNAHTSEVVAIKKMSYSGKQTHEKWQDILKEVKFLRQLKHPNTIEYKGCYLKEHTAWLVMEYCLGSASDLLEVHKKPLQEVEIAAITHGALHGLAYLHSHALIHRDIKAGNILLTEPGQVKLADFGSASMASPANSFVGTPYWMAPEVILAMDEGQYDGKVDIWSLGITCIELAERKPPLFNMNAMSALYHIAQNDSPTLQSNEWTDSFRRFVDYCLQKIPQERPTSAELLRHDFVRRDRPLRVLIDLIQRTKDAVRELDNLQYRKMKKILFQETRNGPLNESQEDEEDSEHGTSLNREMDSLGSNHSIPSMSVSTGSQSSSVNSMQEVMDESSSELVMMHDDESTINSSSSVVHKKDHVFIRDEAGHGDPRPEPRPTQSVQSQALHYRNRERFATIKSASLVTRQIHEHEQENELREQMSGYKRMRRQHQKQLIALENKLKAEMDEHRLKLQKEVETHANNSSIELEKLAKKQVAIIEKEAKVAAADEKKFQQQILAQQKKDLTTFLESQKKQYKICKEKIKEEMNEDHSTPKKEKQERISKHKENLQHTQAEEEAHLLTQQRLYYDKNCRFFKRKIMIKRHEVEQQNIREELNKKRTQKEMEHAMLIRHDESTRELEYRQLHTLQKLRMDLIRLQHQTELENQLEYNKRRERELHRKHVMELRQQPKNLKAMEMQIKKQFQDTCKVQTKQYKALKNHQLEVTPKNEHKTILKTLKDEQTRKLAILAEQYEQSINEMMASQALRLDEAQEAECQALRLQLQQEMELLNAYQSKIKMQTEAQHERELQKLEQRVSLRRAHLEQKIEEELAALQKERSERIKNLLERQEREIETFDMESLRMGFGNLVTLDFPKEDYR
The note with it: at 1 µM.

Assay [9] deals with T4, Serine/threonine-protein kinase TAO3 (Homo sapiens). Conditions: at 10 µM.
Assay [10] deals with T5, Serine/threonine-protein kinase TBK1 (Homo sapiens) (UniProt Q9UHD2).
T5 sequence (whole entry): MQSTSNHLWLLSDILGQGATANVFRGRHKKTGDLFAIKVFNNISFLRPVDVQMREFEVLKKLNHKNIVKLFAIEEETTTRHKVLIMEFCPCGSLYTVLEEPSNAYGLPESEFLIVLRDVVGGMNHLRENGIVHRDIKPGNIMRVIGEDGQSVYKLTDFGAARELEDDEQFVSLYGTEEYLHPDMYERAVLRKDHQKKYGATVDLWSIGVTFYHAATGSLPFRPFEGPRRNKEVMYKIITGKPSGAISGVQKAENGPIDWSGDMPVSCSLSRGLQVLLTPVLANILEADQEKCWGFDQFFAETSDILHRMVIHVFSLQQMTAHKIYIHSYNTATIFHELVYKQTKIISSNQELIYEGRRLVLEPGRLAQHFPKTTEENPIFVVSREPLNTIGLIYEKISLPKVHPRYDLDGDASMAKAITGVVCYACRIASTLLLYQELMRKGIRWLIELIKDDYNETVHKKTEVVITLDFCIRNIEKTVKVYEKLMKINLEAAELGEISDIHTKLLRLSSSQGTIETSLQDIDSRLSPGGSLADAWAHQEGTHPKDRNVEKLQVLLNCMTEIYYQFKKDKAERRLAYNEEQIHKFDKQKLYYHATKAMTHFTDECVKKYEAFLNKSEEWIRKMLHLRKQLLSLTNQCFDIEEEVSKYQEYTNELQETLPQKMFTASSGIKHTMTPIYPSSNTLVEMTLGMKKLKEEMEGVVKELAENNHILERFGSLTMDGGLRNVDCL
Conditions: at 1 µM.

Consider `CCC(=O)Nc1ccc2ncnc(Nc3cccc(Br)c3)c2c1`, for which the residual activity in assay [1] is 84%; in assay [2] it was 92%; in [3], 90%; in [4], 96%; in assay [5], 86%; in assay [6], 98%. The residual activity stood at 91% in assay [7], 96% in [8], 95% in assay [9] and 69% in assay [10].
